Test results from ChEMBL document CHEMBL4513155, “CO-ADD screening of University of Sydney (Australia) compounds” (2021).
Measured potencies and affinities stand elsewhere.

Key:
[1] = test system: Klebsiella pneumoniae; settings: Concentration 32 ug.mL-1; ASSAY_TEST Inhibition of Bacterial Growth; detection method Absorption (OD600); MEDIA CAMHB; plate type 384well; NBS; CORNING #3640; time 18 hr
[2] = test system: Candida albicans; settings: 32 ug/mL
[3] = test system: Cryptococcus neoformans; settings: Concentration 32 ug.mL-1; ASSAY_TEST Inhibition of Fungal Growth; detection method Resazurin; Absorption (OD600-OD570); plate type 384well; NBS; CORNING #3640

Compound	Inhibition [1] [%]	Inhibition [2] [%]	Inhibition [3] [%]
Fc1ccc(CCOc2cncc3nnc(-c4ccc(C(F)(F)F)nc4)n23)cc1F	-0.34	2.23	-5.49
Fc1ccc(CCOc2cncc3nnc(-c4ccc(Cl)cc4)n23)cc1F	-4.32	7.82	-0.27
CCN1C(=O)c2cccc3c(-c4cn(CCN5CCCNCCN(CCn6cc([C@]7(O)CC[C@H]8[C@@H]9CCc%10cc(O)ccc%10[C@H]9CC[C@@]87C)nn6)CCCNCC5)nn4)ccc(c23)C1=O.OCCN1CCN(CCCN2c3ccccc3Sc3ccc(Cl)cc32)CC1.[O-][Cl+3]([O-])([O-])[O-].[O-][Cl+3]([O-])([O-])[O-].[Zn+2]	-7.97	5.51	7.03
O.O=C1c2cccc3c(-n4cc(CN5CCCNCCN(Cc6cn(-c7ccc8c9c(cccc79)C(=O)N(CCCO)C8=O)nn6)CCCNCC5)nn4)ccc(c23)C(=O)N1CCCO.[Cl-].[Cl-].[Zn+2]	2.32	7.28	-0.18
COC(COc1cncc2nnc(-c3ccc(C#N)cc3)n12)c1ccc(F)c(F)c1 (stereo unspecified)	-1.15	2.84	-10.36
CN(C)C(COc1cncc2nnc(-c3ccc(C#N)cc3)n12)c1ccc(F)c(F)c1 (stereo unspecified)	3.41	5.98	-16.61
N#Cc1ccc(-c2nnc3cncc(OCC(O)c4ccc(F)c(F)c4)n23)cc1 (stereo unspecified)	-1.23	4.19	-9.99
